Experimental data taken from PubChem BioAssay AID570 (The Scripps Research Institute Molecular Screening Center, 2006).
The whole screen tested about 65,000 compounds, of which about 45 (0.07%) were called active. The entries come from a sample that favours actives as a whole. Unmarked numbers belong to inactive results.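 Rule for the calls: active = inhibition above the mean of compound-free control plate wells plus 3 SD (cut at about 14% in these data); inactive = the rest.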

Each compound was assayed against Collagenase 3 (Homo sapiens) (UniProt P45452) (assay: human MMP13 inhibitors, primary screen, biochemical, FRET peptide cleavage (AID 570;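 note: 0% = DMSO wells and 100% = wells with reference MMP-13 inhibitor after basal subtraction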)). Conditions: MMP-13 fTHP FRET cleavage, Mca fluorescence; at 4 µM; hits give high values.
With `Cc1ccccc1NC(=O)NCc1ccco1` the inhibition was 2.4%. `CCOC(=O)c1cc2occc2n1CC(=O)NC1CCC(C)CC1` (stereo not drawn) showed an inhibition of 4.9%. For `C=CCn1c2ccccc2c2nnc(SC(CC)C(=O)Nc3nc(C)c(C(=O)OCC)s3)nc21` (stereo not drawn), the inhibition was 2.6%. Work on `Cc1cc(NC(=O)CN2CCCCC2C)nc2c1c(=O)oc1ccccc12` (stereo not drawn) yielded an inhibition of 0.1%. For `CC1CCN(C(=O)Cn2cc(C(=O)c3ccco3)c3ccccc32)CC1`, the inhibition was -1.8%. Compound `Cc1ccc(S(=O)(=O)Cn2nnnc2CN2CCN(Cc3ccc4c(c3)OCO4)CC2)cc1` has an inhibition of -3.7%. `O=C(Nc1ccc2c(c1)OCCO2)C1CCCN(c2ncccn2)C1` (stereo not drawn) gave an inhibition of 4.5%. `CCCOC(=O)c1[nH]c2c(c1C)C(=O)CC(c1cc(OC)c(OC)c(OC)c1)C2` (stereo not drawn) was tested, and the inhibition was 0.2%. `O=C(O)C1CCN(S(=O)(=O)N2CCOCC2)CC1` was tested, and the inhibition was -0.5%. For `CCCCN(C)C(=O)c1ccc2c(c1)N(CC)C(=O)c1ccccc1S2(=O)=O`, the inhibition was -4.5%. For `Cc1ccc(NC(=O)Cn2nc(C)c3ccccc3c2=O)c(C)c1`, the inhibition was 0.6%. In the case of `Cc1ccc(-n2nc3cc(Cl)c(NC(=O)c4ccco4)cc3n2)cc1`, the inhibition is reported as -66.9%. `COc1ccc(N2CCN(C(=O)CSc3nnc4ncccn34)CC2)cc1` gave an inhibition of 4.1%. For `O=C(C(NS(=O)(=O)c1cccc2nsnc12)c1ccccc1)N1CCN(c2ccccn2)CC1` (stereo not drawn), the inhibition was 7.2%. With `CCC(=O)Nc1ccc2c(c1)nc(CCN1CCN(C)CC1)n2C` the inhibition was -0.5%. In the case of `COC(CCN(C)C)(c1ccccc1)c1ccccc1`, the inhibition is reported as -0.2%. With `C=CCn1cnc2scc(-c3ccccc3)c2c1=O` the inhibition was 0.5%. `Cc1nc(NC(CC(C)C)C(=O)O)c2nc(C)oc2n1` (stereo not drawn) gave an inhibition of 0%. Compound `COc1ccc(NC(=O)CN2CCN(S(=O)(=O)c3ccc(F)cc3)CC2)cc1Cl` has an inhibition of -15.6%. In the case of `Cc1cccc(NC(=O)CN2CCCN(S(=O)(=O)c3ccc(Br)s3)CC2)c1`, the inhibition is reported as -0.8%. `O=c1[nH]c(=O)n(Cc2ccco2)c2c1C(C(F)(F)F)(C(F)(F)F)N=C(c1ccco1)N2` was tested, and the inhibition was -3.7%. Compound `Cc1nc2ccccc2c2oc(C(=O)NCC3CCCO3)cc12` (stereo not drawn) has an inhibition of -8.8%. `Cc1ccc(-c2noc(CSc3nnc(-c4ccccc4)n3C)n2)cc1` was tested, and the inhibition was 7.2%. In the case of `C=CCOc1ccc(C2/C(=C(\O)c3c(C)[nH]c(C(=O)OC)c3C)C(=O)C(=O)N2CCN(C)C)cc1` (stereo not drawn), the inhibition is reported as 2.9%. With `COC(=O)c1ccc(CSc2nc3ccccc3c(=O)n2-c2cccc(OC)c2)o1` the inhibition was -1.5%. `Cn1c(Cc2csc(N)n2)nnc1SC/C=C/c1ccccc1` was tested, and the inhibition was 6.2%. Compound `CCOC(=O)[C@H]1CCC[C@@H](NS(=O)(=O)c2ccc(NC(C)=O)cc2)C1` has an inhibition of 0%. With `COc1cc2ccccc2cc1C(=O)Nc1ccc(S(=O)(=O)Nc2cc(C)on2)cc1` the inhibition was -1.9%. `CCc1nnc(NC(=O)c2c(O)c3c([nH]c2=O)CCCC3)s1` showed an inhibition of -11%. In the case of `CC1(C)CC(=O)C(C=NCc2cccnc2)=C(O)C1`, the inhibition is reported as 2.8%. `COc1ccccc1N(CC(=O)N1CCCCC1)S(=O)(=O)c1ccccc1` showed an inhibition of 2.1%. For `COc1ncnc2c1N=C1CC(C)(C)CC(N)=C1S2`, the inhibition was 1.4%. Compound `CCOC(=O)C1(c2ccccc2)NC(c2ccc(N(C)C)cc2)C2C(=O)N(C)C(=O)C21` (stereo not drawn) has an inhibition of -4.8%. For `CCOC(=O)c1ccc(-n2c(C)nc3c(cnn3-c3ccccc3C)c2=O)cc1`, the inhibition was 7.5%. Compound `O=C1C(C=NCC2CCCO2)=C(O)c2ccccc21` (stereo not drawn) has an inhibition of 3.3%. Work on `CC(NC(=O)c1ccco1)C(=O)Nc1nc(-c2ccccn2)cs1` (stereo not drawn) yielded an inhibition of 1.6%. With `COc1ccc2c(c1)OC(O)(C(F)(F)C(F)F)CC2=O` (stereo not drawn) the inhibition was 4.3%. `CC(C)OC(=O)c1cc(NC(=O)C2C3CCC(O3)C2C(=O)O)cc(C(=O)OC(C)C)c1` (stereo not drawn) gave an inhibition of -25.2%. In the case of `COCCNCCOCCOc1cccc(OC)c1`, the inhibition is reported as -0.9%. With `CSCCC(NC(N)=O)C(=O)N(C)CC(=O)Nc1ccc(C)cc1` (stereo not drawn) the inhibition was -2.4%. With `O=C(CSc1nnc(-c2c[nH]c3ccccc23)n1-c1ccc(F)cc1)NCc1ccco1` the inhibition was 6.1%. Work on `COc1ccc(OC)c(NC(=O)CCN2CCC(C)CC2)c1` yielded an inhibition of 3.7%. For `CCn1cc(C(=O)N2CC=C(c3ccccc3)CC2)c(=O)c2ccc(C)nc21`, the inhibition was 0.8%. In the case of `CCC1CCCCN1C(=O)Nc1cccc(NC(=O)N2CCCCC2CC)c1` (stereo not drawn), the inhibition is reported as -2.3%. With `O=C(CSc1n[nH]c(-c2cccnc2)n1)Nc1ccnc2ccccc12` the inhibition was -1.2%. For `CC(C)(C)n1nnnc1C(c1ccc2ncccc2c1)N1CCSCC1` (stereo not drawn), the inhibition was -2.5%. Work on `CC(C)(C)n1nnnc1C(c1cccs1)N(Cc1cccnc1)CC1CCCO1` (stereo not drawn) yielded an inhibition of -3.9%. `O=C(CN1C2CCC1CC(NC(=O)C1CC1)C2)NCc1ccccc1` (stereo not drawn) showed an inhibition of -1.1%. Work on `CCN1C(=O)/C(=C\N2CCN(c3ccccc3)CC2)SC1=S` yielded an inhibition of 3.4%. For `Cc1ccc(Cc2cncc(O)c2)cc1S(=O)(=O)O`, the inhibition was 1.3%. `COC(=O)c1ccc(S(=O)(=O)c2ccc(C(=O)OC)s2)s1` was tested, and the inhibition was -1.3%. `OCc1n[nH]c(CO)n1` gave an inhibition of -2.9%. `COc1ccccc1CNC(=O)C1CCCN(S(=O)(=O)c2cccc3cccnc23)C1` (stereo not drawn) showed an inhibition of 2.1%. In the case of `O=C(Nc1ccc(Cl)cn1)c1cnn2cccnc12`, the inhibition is reported as -1.1%. Compound `CCOc1ccccc1C(=O)NCc1ccco1` has an inhibition of 3.2%. For `Cc1cc(C(F)(F)F)n2ncc(-c3ccccc3)c2n1`, the inhibition was 3.8%. In the case of `CCc1nnc(NC(=O)CSc2nnc(Cc3ccccc3)n2-c2ccc(OC)cc2)s1`, the inhibition is reported as 3.3%. `CN(C)CCOC(=O)C(c1ccccc1)C1(O)CCCC1` (stereo not drawn) was tested, and the inhibition was 3.8%. For `C=CCn1c(COc2ccccc2C)nnc1SCC(=O)O`, the inhibition was 5.1%. With `CCOC(=O)c1sc(=S)n(-c2cccc(OC)c2)c1N` the inhibition was 5.8%. `CN1CCN(c2cc(=O)n(-c3ccc(Cl)cc3)c(=O)[nH]2)CC1` showed an inhibition of 0.4%. In the case of `CN(c1ccccc1)c1ccc(/C=c2\s/c(=C(/C#N)C(=O)C(C)(C)C)n(Cc3ccco3)c2=O)cc1`, the inhibition is reported as 15.4% (active). `O=C(O)CCSc1nnc(-c2ccccc2)n1-c1ccccc1` gave an inhibition of -3.8%. `COc1cccc(NC(=O)C(C)Oc2ccccc2)c1` (stereo not drawn) gave an inhibition of 2.2%. For `Cc1nonc1OCCn1nnnc1N`, the inhibition was -19.6%. In the case of `CCOC(=O)CSc1nnc(CNc2ccc(F)cc2)o1`, the inhibition is reported as -2.2%. `CCOC(=O)N1CCN(C(=O)C2CCN(S(C)(=O)=O)CC2)CC1` was tested, and the inhibition was -0.8%. Compound `Cc1cccc2cc(CN(Cc3nnnn3Cc3ccccc3)C3CCCC3)c(=O)[nH]c12` has an inhibition of -8.4%. `CCOc1ccc(OCC)c(NC(=O)CN(C)S(=O)(=O)c2cccc3nsnc23)c1` showed an inhibition of -2.8%. `Cc1ccccc1CSc1nnc(-c2cccnc2)n1N` showed an inhibition of 4.9%. For `O=c1nc2s/c(=C\c3ccco3)c(=O)n2nc1Cc1ccccc1`, the inhibition was 0.1%. In the case of `COc1ccccc1N1CCN(C(=O)c2cn(-c3ccccc3)nc2-c2cccnc2)CC1`, the inhibition is reported as -5.4%. Compound `C=CCNC(=O)c1cc(-c2ccccc2O)on1` has an inhibition of 6%. With `COc1cc(Cl)c(S(=O)(=O)n2cnc(C)c2)cc1Cl` the inhibition was -1%. Compound `COc1ccc(-c2nnn(Cc3nc(N)nc(N4CCCCC4)n3)n2)cc1` has an inhibition of 7.6%. With `CCN(CC)Cc1c(C(=O)OC)nnn1-c1nonc1N` the inhibition was -0.9%. Work on `CCCN1CC=C2C(C#N)=C(N)C(C#N)(C#N)C(c3cc(OC)ccc3OC)C2C1` (stereo not drawn) yielded an inhibition of -14.3%. Work on `COc1ccc(C2C(C(=O)N3CCN(c4ccc(OC)cc4)CC3)c3ccccc3C(=O)N2C)cc1` (stereo not drawn) yielded an inhibition of 2.8%. Work on `CC(C)(C)c1csc(NC2=NS(=O)(=O)c3ccccc32)n1` yielded an inhibition of 0.2%. For `COc1ccc(NS(=O)(=O)c2ccc(NC(=O)C(C)(C(F)(F)F)C(F)(F)F)cc2)nn1`, the inhibition was -10.5%. `COc1ccc(S(=O)(=O)N2CCCCC2)cc1Br` gave an inhibition of 3.3%. `Cc1cc(C)c(C#N)c(SCc2ccc3c(c2)OCO3)n1` showed an inhibition of 3.3%. `CC(C)(C)c1ccc(C(=O)CSc2ncn[nH]2)cc1` was tested, and the inhibition was 1.3%. Work on `Cc1cccc(-n2c(O)c(C=Nc3ccccc3N)c(=O)[nH]c2=O)c1` yielded an inhibition of -15.8%. Compound `O=C(NCCN1C(=O)C2C3C=CC(C3)C2C1=O)Nc1ccccn1` (stereo not drawn) has an inhibition of 7.3%. Compound `COc1ccccc1NC(=O)CSc1nnc(-c2ccoc2C)n1CCc1ccccc1` has an inhibition of -3.7%. Compound `N#CC1=C(N)Oc2n[nH]c(CSc3ccccc3)c2C12C(=O)Nc1ccccc12` (stereo not drawn) has an inhibition of 1.5%. For `CCOC(=O)N1CCN(C(=O)CNC(=O)Cc2ccc(Cl)cc2)CC1`, the inhibition was -1.6%. In the case of `CNC(=O)CSc1nnnn1-c1ccc(C)cc1C`, the inhibition is reported as 1.5%. `O=C(Cn1c(-c2cncs2)nc2ccccc21)NC1CCCC1` was tested, and the inhibition was -3.3%. Work on `Cn1c(=O)c2c(nc(SCCNS(=O)(=O)c3ccccc3)n2C)n(C)c1=O` yielded an inhibition of -2.9%. `O=C(Cn1cnc2c(cnn2-c2ccccc2)c1=O)NCc1ccccc1` gave an inhibition of -2%. Compound `CCOC(=O)Cn1c(SC)nc2sc3c(c2c1=O)CC(C)(C)OC3` has an inhibition of 1.7%. Work on `CN(CCCC(=O)Nc1nccs1)S(=O)(=O)c1ccc(Cl)cc1` yielded an inhibition of 6%. `CCN1C(=O)/C(=C\N2CCN(c3cccc(Cl)c3)CC2)SC1=S` gave an inhibition of 4.2%. Work on `C=CCSc1nnc(Cn2c(=O)sc3ccccc32)n1C` yielded an inhibition of -10.7%. For `CCc1nnc(NC(=O)c2nc3nccc(C)n3n2)s1`, the inhibition was 1.3%. `O=C(COc1ccccc1)N1CCc2ccccc2C1` was tested, and the inhibition was 1.4%.
